Laboratory results taken from the supplement of paper PMC10720658.
± gives the standard deviation of the averaged measurements.

system: AEK1 (Tb927.3.2440); test: percent reduction in TR-FRET probe signal relative to DMSO control; higher = stronger displacement of ATP-site probe (binding); settings: 1 µM; incubation time 1 h

Point of comparison: N#C/C(=C\c1ccc(O)c(O)c1)C(=O)NCc1ccccc1 [AG-490 (Tyrphostin B42)], “percent reduction in TR-FRET probe signal” value -5.12 ± 12%. Against it:
- CCc1cnn2c(NCc3ccc[n+]([O-])c3)cc(N3CCCC[C@H]3CCO)nc12 — within error, -4.69 ± 4.1%
- Cc1cnc(Nc2ccc(OCCN3CCCC3)cc2)nc1Nc1cccc(S(=O)(=O)NC(C)(C)C)c1 — higher, 31.6 ± 15%
- CN1CCN(c2cccc(Nc3nc4c(-c5ccc(S(C)(=O)=O)cc5)cccn4n3)c2)CC1 — within error, 7.3 ± 6.6%
- FC(F)c1nc2ccccc2n1-c1nc(N2CCOCC2)nc(N2CCOCC2)n1 — within error, -1.21 ± 9.1%
- CCCCCCCCCCCCCCCc1cccc(O)c1C(=O)O [Anacardic Acid] — within error, 19.2 ± 19%
- COCCOc1ccc2c(c1)ncn2-c1ccc2cccc(N3CCC(N)CC3)c2n1 — higher, 24.4 ± 7.1%
- COc1cc(N2CCC(N)CC2)ccc1Nc1ncc(Cl)c(-c2c[nH]c3ccccc23)n1 — within error, 7.47 ± 4.6%
- Cn1cc(-c2ccc3ncc(Cc4ccc5ncccc5c4)n3n2)cn1 — within error, 4.34 ± 8.7%
- O=C(Nc1ccccc1C(=O)NC1CCCCNC1=O)c1cc2ccccc2s1 (stereo not given) — within error, -0.533 ± 1.2%
